About 2,700 (0.77%) of roughly 350,000 compounds were called active. This excerpt belongs to a sample that is enriched for actives. Unmarked numbers belong to inactive results.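 How the source made its calls: active means inhibition reaching at least a set limit at 20 µM in the primary screen (cut at about 59% in these data); inactive means the rest.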
System: glucose-6-phosphate dehydrogenase-6-phosphogluconolactonase (Plasmodium falciparum 3D7)
Assay: inhibition of malaria parasite G6PD (PfGluPho) – biochemical, fluorescence intensity, uHTS, primary screen (AID 504690);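 further: 0% = DMSO wells with substrate and 100% = DMSO wells lacking glucose-6-phosphate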
Conditions: PfGluPho enzyme, NADPH resazurin-diaphorase fluorescence; at 20 µM; active compounds read high

Point of comparison: CC(C)(C)c1cc2cccnc2n1Cc1ccccc1, inhibition 2.96%. Against it:
- COc1ccc(Cl)cc1NC(=O)CCS(=O)(=O)c1ccc(Br)cc1 — higher, 43%
- O=C(COC(=O)/C(=C/c1cccs1)c1cccs1)NCc1ccccc1Cl — lower, -3.87%
- Cc1cc(C(C)(C)C)cc(C)c1N — higher, 12.1%
- COc1ccc(-c2cc(C)nc3nc(N)nn23)cc1 — lower, -2.23%
- CC(C)C(c1nnnn1C1CCCCC1)N1CCN(C(=O)c2ccco2)CC1 (stereo unspecified) — lower, -12.7%
- CN(CCc1cnn(C)c1)Cc1cn(C)nc1-c1ccccc1F — lower, -8.15%
- CNC(=O)c1sc(Nc2ccc(OCc3ccccc3)cc2)nc1C — higher, 19.4%
- COc1ccc(NC(=O)CCC(=O)Nc2nnc(C3CCCCC3)s2)cc1 — lower, -7.47%
- COc1ccc(NC(=O)CN2C(=O)COc3ccc(S(=O)(=O)N4CCOCC4)cc32)c(OC)c1 — lower, -0.58%
- O=C(c1ncn2c1c(=O)[nH]c1ccccc12)N1CCc2ccccc2C1 — higher, 8.24%
- CC(=O)N(C)c1ccc(NC(=O)Nc2cccc3ccccc23)cc1 — lower, -6.82%
- COc1cc2ccccc2cc1C(=O)Nc1ccccc1C — lower, -15.2%
- COc1ccccc1C(=O)Nc1ccccc1C(=O)Nc1ccccc1 — higher, 8.55%
- C=CCNC(=O)c1sc(SC)cc1-c1ccc(Cl)cc1 — higher, 9.14%
- CCc1ccc2[nH]c(=O)c(Cc3ccccc3)c(O)c2c1 — lower, -9.56%
- COc1ccc(CCC(=O)N2CCN(S(=O)(=O)c3ccc(OC)cc3)CC2)cc1 — lower, -10.5%
- O=c1[nH]c2ccccc2s1 — higher, 5.6%
- C/C(=C\c1ccco1)CN1CCC(N2CCC(C(=O)N3CCOCC3)CC2)CC1 — lower, -6.22%
- CN(C(=O)c1cccc(NC(=O)Cc2cccc(NC(=O)C3CCCN(C(=O)C4CC4)C3)c2)c1)C1CCC1 (stereo unspecified) — higher, 13.5%
- Cc1ccc(Nc2nc(CSc3nnnn3-c3ccccc3)cc(=O)[nH]2)cc1 — lower, 2.74%
- C/C(=N/NC(=O)C1COc2ccccc2O1)c1ccco1 (stereo unspecified) — lower, -17.2%
- COc1ccc(NC(=O)COC(=O)C2COc3ccccc3O2)cc1 (stereo unspecified) — lower, -2.2%
- CCOC(=O)C1(CCOc2ccccc2)CCN(C(=O)c2cncs2)CC1 — lower, -8.03%
- N#Cc1cnn2cc(CCN3CCOCC3)c(-c3ccc(F)cc3)nc12 — lower, -4.2%
- O=C(C1CC(=O)N(C2CCCCC2)C1)N1CCN(c2ccccc2)CC1 (stereo unspecified) — lower, 1.77%
- O=C(C1CCC1)N1CCN(c2ccccc2)CC1 — lower, -11.2%
- O=C(CSc1ccc(C(F)(F)F)cc1[N+](=O)[O-])NCCOc1ccccc1 — higher, 4.59%
- CCc1cccc(NC(=S)N(CCN(C)C)C2CCN(C(C)C)CC2)c1 — lower, -1.59%
- CC(C)c1cc(C(N)=O)c(NC(=O)c2cccc(COc3ccc(Br)cc3)c2)s1 — higher, 17.7%
- CC(C)Oc1ccc(C(=O)NC(C)(C)CO)cc1 — lower, -5.29%
- CCn1c(SCC(=O)Nc2sc(C)c(C)c2C#N)nnc1C1CC1 — higher, 13.8%
- Cc1cc(C(F)(F)F)nc(SCC(=O)Nc2nccs2)n1 — higher, 14.7%
- CCOC(=O)c1cc2c(=O)n3ccccc3nc2n(CC(C)C)c1=NC(=O)c1c(-c2c(F)cccc2Cl)noc1C — higher, 10.9%
- O=C(Cc1ccccc1)N/N=C/c1ccc(Cl)cc1Cl — higher, 8.79%
- O=C(CSc1nnc(SCc2ccc(F)cc2)s1)Nc1ccc(C(=O)O)cc1 — lower, -15.7%
- CC1CCCN(C(=O)Cn2c(=O)oc3cc(S(=O)(=O)N4CCCCC4C)ccc32)C1 (stereo unspecified) — lower, -4.91%

Cc1cc(N)n2nc(-c3ccc(C(C)(C)C)cc3)cc2n1 was tested, and the inhibition was 84.5% (active).
In the case of COC(=O)CCc1sc(Nc2ccc(Br)cc2)nc1-c1ccc(OC)cc1, the inhibition is reported as 64.3% (active).
In the case of O=c1[nH]c2ccccc2n2c(-c3ccccc3)nnc12, the inhibition is reported as 102% (active).
For COc1ccc(C(=O)Nc2cc(C)c(NC(=O)c3ccccc3OC)cn2)cc1, the inhibition was 79.1% (active).
In the case of Nc1ccc2[nH]c(=S)sc2c1, the inhibition is reported as 74.7% (active).
For O=C(Nc1nc(-c2ccncc2)cs1)C1COc2ccccc2O1 (stereo unspecified), the inhibition was 82.1% (active).
For O=C1C=CC(=O)N1c1ccc(N2CCCCC2)cc1, the inhibition was 59.2% (active).
For CCOC(=O)c1sc(NC(=O)CSc2nc(C)cc(C(F)(F)F)n2)c(C#N)c1C, the inhibition was 60.4% (active).
In the case of O=C(CSc1nnc(SCc2ccc(Cl)cc2)s1)N/N=C/c1ccccc1Cl, the inhibition is reported as 75.1% (active).
